The subject of this assay is V-C8 + BRCA2 (BRCA2-proficient hamster cells). The assay can be described thus: normalised cell viability (fraction of plate median); higher = more viable cells (less toxic). As to conditions: 5 µM. The method in brief:
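In two screens, library drugs at 5 μM were given for 3 days (screen 1) or 6 days (screen 2) to hamster V-C8 cells without BRCA2 and V-C8 cells with BRCA2 restored, seeded 24 h earlier in 96-well plates. A resazurin assay gave the cell viability readout, expressed as modified robust per cent of sample against the plate median, with triplicate wells averaged.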

The structures appear in SMILES notation. Where a name gives a salt, the structure may show the parent alone. ± gives the standard deviation of the averaged measurements. In all, about 1,300 compounds were measured (“normalised cell viability”: median about 1, lowest 2% from about 0.15 on). Many of the other results were omitted from the sample, so the lowest values are more common in it than they were.

Take `Fc1ccc(C(OCCN2CCN(CCCc3ccccc3)CC2)c2ccc(F)cc2)cc1`: the normalised cell viability (treatment time: 3 days) was 0.18 ± 0.0028 and the normalised cell viability (treatment time: 6 days) was found to be 0.191 ± 0.0064.

For the compound `CO[C@]12C[C@@H](COC(=O)c3cncc(Br)c3)CN(C)[C@@H]1Cc1cn(C)c3cccc2c13` [Nicergoline], the normalised cell viability is, setting by setting: (treatment time: 3 days) 0.81 ± 0.019; (treatment time: 6 days) 0.926 ± 0.01.

Consider `C=C1[C@@H]2CC[C@H]3[C@]4(C)C[C@H](O[C@@H]5O[C@H](CO)[C@@H](OS(=O)(=O)O)[C@H](OS(=O)(=O)O)[C@H]5OC(=O)CC(C)C)C[C@@H](C(=O)O)[C@H]4CC[C@]3(C2)[C@@H]1O` [Atractyloside potassium salt], for which the normalised cell viability (treatment time: 3 days) was 1.08 ± 0.093 and the normalised cell viability (treatment time: 6 days) was found to be 1.15 ± 0.031.

For `CCC(=O)O[C@H]1CC[C@H]2[C@@H]3CCC4=CC(=O)CC[C@]4(C)[C@H]3CC[C@]12C` [Testosterone propionate], the normalised cell viability (treatment time: 3 days) was 0.906 ± 0.085 and the normalised cell viability (treatment time: 6 days) is 1 ± 0.1.

As to `COc1ccc(CCN2CCC(Nc3nc4ccccc4n3Cc3ccc(F)cc3)CC2)cc1` [Astemizole], the normalised cell viability runs as follows: (treatment time: 3 days) 0.118 ± 0.0065; (treatment time: 6 days) 0.102 ± 0.0063.

With `C[C@]12CC[C@H](O)C[C@H]1CC[C@@H]1[C@@H]2C[C@@H](O)[C@]2(C)[C@@H](C3=CC(=O)OC3)CC[C@]12O` [Digoxigenin], the normalised cell viability reads like this: (treatment time: 3 days) 0.962 ± 0.11; (treatment time: 6 days) 0.986 ± 0.056.

As for `COc1cc([C@@H]2c3cc4c(cc3[C@H](O)[C@H]3COC(=O)[C@H]23)OCO4)cc(OC)c1OC` [Podophyllotoxin], the normalised cell viability reads like this: (treatment time: 3 days) 0.143 ± 0.0046; (treatment time: 6 days) 0.136 ± 0.016.

Take `C[CH2][Hg][S]c1ccccc1C(=O)[O-].[Na+]` [Thimerosal]: the normalised cell viability reads like this: (treatment time: 3 days) 0.106 ± 0.0062; (treatment time: 6 days) 0.118 ± 0.007.

Consider `CN1[C@@H]2CC[C@H]1C[C@@H](OC1c3ccccc3CCc3ccccc31)C2` [Deptropine citrate], for which the normalised cell viability worked out at 0.931 ± 0.016 (treatment time: 3 days) and 0.869 ± 0.065 (treatment time: 6 days).

In the case of `CC(CCc1ccccc1)NC(C)C(O)c1ccc(O)cc1` (stereo not given) [Nylidrin], the normalised cell viability reads like this: (treatment time: 3 days) 1.02 ± 0.0065; (treatment time: 6 days) 1.02 ± 0.051.

For the compound `COc1ccc2c(c1)[C@]13CCCC[C@@H]1[C@H](C2)N(C)CC3` [Dextromethorphan hydrobromide monohydrate], the normalised cell viability is 1.13 ± 0.078 (treatment time: 3 days) and 1.02 ± 0.054 (treatment time: 6 days).

For `CC(=O)NC1CCSC1=O` (racemic) [N-Acetyl-DL-homocysteine Thiolactone], the normalised cell viability by setting is: (treatment time: 3 days) 1.05 ± 0.096; (treatment time: 6 days) 1.06 ± 0.11.

`CN1[C@@H]2CC[C@H]1C[C@@H](OC(=O)C(CO)c1ccccc1)C2` (stereo not given in full) [Atropine sulfate monohydrate]: the normalised cell viability runs as follows: (treatment time: 3 days) 0.925 ± 0.033; (treatment time: 6 days) 0.988 ± 0.053.

Consider `NCCC(O)C(=O)NC1CC(N)C(OC2OC(CN)C(O)[C@H](O)[C@@H]2N)[C@H](OC2O[C@H](CO)[C@@H](O)[C@@H]2O)[C@@H]1O` (stereo not given in full) [Butirosin disulfate salt], for which the normalised cell viability (treatment time: 3 days) was 0.979 ± 0.026 and the normalised cell viability (treatment time: 6 days) worked out at 0.868 ± 0.3.

Consider `CC[C@@]1(O)C(=O)OCc2c1cc1n(c2=O)Cc2cc3ccccc3nc2-1` [Camptothecine (S,+)], for which the normalised cell viability by setting is: (treatment time: 3 days) 0.142 ± 0.014; (treatment time: 6 days) 0.124 ± 0.012.

With `CCCCCC[C@H]1C(=O)O[C@H](C)[C@H](NC(=O)c2cccc(NC=O)c2O)C(=O)O[C@@H](C)[C@@H]1OC(=O)CC(C)C` [Antimycin A], the normalised cell viability is, setting by setting: (treatment time: 3 days) 0.148 ± 0.012; (treatment time: 6 days) 0.124 ± 0.011.

Take `CCC(C)C1O[C@]2(C=C[C@@H]1C)C[C@@H]1CC(C/C=C(\C)[C@@H](OC3C[C@H](OC)[C@@H](OC4C[C@H](OC)[C@@H](O)[C@H](C)O4)[C@H](C)O3)[C@@H](C)/C=C/C=C3\COC4[C@H](O)C(C)=CC(C(=O)O1)[C@]34O)O2` (stereo not given in full) [Avermectin B1a]: the normalised cell viability reads like this: (treatment time: 3 days) 0.303 ± 0.021; (treatment time: 6 days) 0.193 ± 0.025.

For the compound `CCCC(C)(COC(N)=O)COC(=O)NC(C)C` (stereo not given) [Carisoprodol], the normalised cell viability turned out to be 0.992 ± 0.042 (treatment time: 3 days) and 1.09 ± 0.04 (treatment time: 6 days).

As to `CC(C)[N+](C)(CCC(C(N)=O)(c1ccccc1)c1ccccc1)C(C)C` [Isopropamide iodide], the normalised cell viability by setting is: (treatment time: 3 days) 1.04 ± 0.062; (treatment time: 6 days) 1.02 ± 0.11.

Take `C[C@@H]1CC[C@H]2[C@@H](C)C(=O)O[C@@H]3O[C@@]4(C)CC[C@@H]1[C@]32OO4` [Artemisinin]: the normalised cell viability (treatment time: 3 days) is 0.794 ± 0.024 and the normalised cell viability (treatment time: 6 days) stood at 0.87 ± 0.095.

Consider `C[C@@H]1C[C@@H]([C@H](O)CC2CC(=O)NC(=O)C2)C(=O)[C@@H](C)C1` [Cycloheximide], for which the normalised cell viability stood at 0.146 ± 0.008 (treatment time: 3 days) and 0.138 ± 0.016 (treatment time: 6 days).

Take `CNCC(O)c1ccc(O)cc1` (racemic) [(+,-)-Synephrine]: the normalised cell viability (treatment time: 3 days) was determined as 1.01 ± 0.085 and the normalised cell viability (treatment time: 6 days) stood at 1.01 ± 0.022.

Turning to `CC(C)(N)Cc1ccccc1` [Phentermine hydrochloride], the normalised cell viability is, setting by setting: (treatment time: 3 days) 1 ± 0.041; (treatment time: 6 days) 0.995 ± 0.023.

Regarding `C=C1CC[C@@]2(O)[C@H]3Cc4ccc(O)c5c4[C@@]2(CCN3CC2CC2)[C@H]1O5` [Nalmefene hydrochloride], the normalised cell viability (treatment time: 3 days) worked out at 1 ± 0.043 and the normalised cell viability (treatment time: 6 days) came to 1.07 ± 0.15.

`CCC(=O)O[C@@](Cc1ccccc1)(c1ccccc1)[C@@H](C)CN(C)C` [Levopropoxyphene napsylate]: the normalised cell viability by setting is: (treatment time: 3 days) 0.979 ± 0.083; (treatment time: 6 days) 1.058 ± 0.0096.

For the compound `OC(c1ccccc1)(c1ccccc1)C1CCNCC1` [Azacyclonol], the normalised cell viability runs as follows: (treatment time: 3 days) 0.985 ± 0.041; (treatment time: 6 days) 1.03 ± 0.042.

As for `C[C@]12C[C@H]3S[C@H]3C[C@@H]1CC[C@@H]1[C@@H]2CC[C@]2(C)[C@@H](O)CC[C@@H]12` [Epitiostanol], the normalised cell viability (treatment time: 3 days) was determined as 1.02 ± 0.019 and the normalised cell viability (treatment time: 6 days) came to 1.05 ± 0.022.

For `O=C(CCCN1CCC2(CC1)C(=O)NCN2c1ccccc1)c1ccc(F)cc1` [Spiperone], the normalised cell viability by setting is: (treatment time: 3 days) 1.07 ± 0.04; (treatment time: 6 days) 0.997 ± 0.072.

Turning to `CN1CCC2(C)c3cc(O)ccc3N(C)C12` (single isomer, unassigned; (-)) [(-)-Eseroline fumarate salt], the normalised cell viability runs as follows: (treatment time: 3 days) 0.694 ± 0.028; (treatment time: 6 days) 0.769 ± 0.015.

Take `NCC(CC(=O)O)c1ccc(Cl)cc1` (racemic) [Baclofen (R,S)]: the normalised cell viability reads like this: (treatment time: 3 days) 0.897 ± 0.079; (treatment time: 6 days) 0.956 ± 0.083.

These data come from the supplement of paper PMC6609913.
